Sampled rows, rich in hits. Any-hit rate of the full collection: about 3.5%.
BoNT A protease: BoNT A light chain protease inhibition | multiplex microsphere protease substrate cleavage, flow cytometry | inhibition, % at 10 µM | actives 0.17% (n = 360,000) | AID 588499; further: plate controls were buffer without enzyme for full effect and enzyme alone for no effect
Anthrax LF inh2: inhibitors of Bacillus anthracis lethal factor protease; P15917; multiplex microsphere protease cleavage assay, LF; inhibition, % at 10 µM; actives 0.12% (n = 360,000); AID 588501; further: plate controls were buffer without enzyme for full effect and enzyme alone for no effect
Target sequence (P15917 whole entry, looked up): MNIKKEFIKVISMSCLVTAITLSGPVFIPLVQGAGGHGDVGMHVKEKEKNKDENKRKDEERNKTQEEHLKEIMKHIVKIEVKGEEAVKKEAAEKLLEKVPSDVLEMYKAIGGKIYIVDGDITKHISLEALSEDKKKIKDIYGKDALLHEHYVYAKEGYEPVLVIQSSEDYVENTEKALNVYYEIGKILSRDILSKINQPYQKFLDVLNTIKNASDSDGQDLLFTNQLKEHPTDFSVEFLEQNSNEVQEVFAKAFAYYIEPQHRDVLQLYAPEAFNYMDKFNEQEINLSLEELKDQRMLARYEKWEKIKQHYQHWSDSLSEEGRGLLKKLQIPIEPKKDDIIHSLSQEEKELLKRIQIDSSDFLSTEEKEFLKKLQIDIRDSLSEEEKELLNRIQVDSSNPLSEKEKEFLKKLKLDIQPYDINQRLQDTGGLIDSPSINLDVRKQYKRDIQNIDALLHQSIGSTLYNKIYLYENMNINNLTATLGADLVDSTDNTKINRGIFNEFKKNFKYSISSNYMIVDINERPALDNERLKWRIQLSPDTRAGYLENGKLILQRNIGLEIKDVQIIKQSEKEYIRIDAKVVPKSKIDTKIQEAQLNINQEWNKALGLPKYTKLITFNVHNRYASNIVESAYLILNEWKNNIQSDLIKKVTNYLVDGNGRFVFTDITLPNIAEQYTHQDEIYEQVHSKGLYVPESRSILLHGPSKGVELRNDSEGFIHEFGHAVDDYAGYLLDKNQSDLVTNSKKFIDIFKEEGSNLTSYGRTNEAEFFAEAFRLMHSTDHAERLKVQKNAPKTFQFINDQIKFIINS
BJeLR lethal: BJeLR cell viability loss; BJeLR (HRASV12) viability, CellTiter-Glo ATP luminescence, 48 h; inhibition, % (no concentration beside the values); actives 0.17% (n = 300,000); in the data active means inhibition above about 50%; inconclusive means no clear call, values can overlap the other calls
Bead autofluor: counter-screen for toxin protease inhibitors: compound fluorescence; AID 624483; actives 3.1% (n = 360,000); fluorescence intensity (no concentration beside the values); compound autofluorescence counterscreen, microsphere flow cytometry; active compounds read high; in the data active means fluorescence intensity above about 16000; inconclusive means no clear call, values can overlap the other calls
BoNT F protease: blocks Botulinum neurotoxin F light chain protease; Multiplex microsphere protease cleavage assay, flow cytometry; actives 0.22% (n = 360,000); inhibition, % at 10 µM; in the data active means inhibition above about 35%, passing the limit was not always enough; inconclusive means no clear call, values can overlap the other calls; further: plate controls were buffer without enzyme for full effect and enzyme alone for no effect
Numbers without * were called inactive; ? = inconclusive; . = not tested or not shown. Unless noted, no stated cut-off is given here; in the data, active means inhibition above about 30%; inconclusive means no clear call, values can overlap the other calls; inactive means below that.

SMILES | BoNT A protease | Anthrax LF inh2 | BJeLR lethal | Bead autofluor | BoNT F protease
COCCn1c(SCC(=O)NCc2cccs2)nnc1-c1ccc(OC)cc1 | 0.1 | -0.4 | -3.7 | 9387 | 0.3
CCn1c(CCc2ccccc2)nnc1SCC(N)=O | 3.9 | 28.1 | 16.4 | 3042 | 37.3*
COc1ccc(C(CNC(=O)c2cccc(S(=O)(=O)Nc3ccccc3OC)c2)N2CCCCC2)cc1 (configuration not stated) | -3.4 | -3.4 | . | 7054 | 4.9
COc1ccccc1NC(=O)Cc1csc(NC(=S)Nc2ccccc2)n1 | -1.9 | 0.7 | -0.2 | 20382* | -4.7
CO/N=C(\c1ccccc1)c1cccnc1 | 0.5 | -0.7 | 8.5 | 4201 | 55.8*
COc1cccc(/C=N/Nc2ncnc(Cl)c2N)c1O | -1.4 | -0.8 | 56.4* | 2017 | -4.0
CCOC(=O)C1=CCN(S(=O)(=O)c2ccccc2F)C1c1cccc(Cl)c1 (configuration not stated) | 0.4 | -5.2 | . | 5714 | 4.8
O=C(NCCc1ccc(Cl)cc1)c1ncn[nH]1 | -1.2 | -1.5 | 18.1 | 4133 | -21.0
O=C(CCCCCn1c(=S)[nH]c2ccccc2c1=O)N1CCOCC1 | 0.4 | 1.4 | 1.8 | 4155 | 0.1
Fc1cccc(Cc2c(-c3cccc(Cl)c3)nc3ccc(Cl)cn23)c1 | 0.0 | 10.2 | . | 7068 | 11.4
O=C(Nc1cnn(Cc2ccc(Cl)cc2)c1)c1cnccn1 | 4.4 | -6.4 | -10.4 | 19189* | 4.4
Cc1nc2ccc(C(=O)NCCCn3ccnc3)cn2c1N(C)C(=O)CCc1ccccc1 | -0.2 | -3.5 | . | 3585 | -3.3
CCOC(=O)c1c(/N=C/c2c(O)n(-c3ccccc3F)c(=S)[nH]c2=O)sc2c1CCCC2 | 57.4* | 56.2* | -2.6 | 3294 | 24.2
CCn1c(NC(=O)c2ccc(F)cc2)c2ccccc2nc1=O | -1.2 | -9.6 | -5.3 | 19832* | -4.3
CCOCc1nnc(NC(=O)CSCc2ccccc2)s1 | ? | -1.9 | 1.1 | 20554* | 4.5
CC(C)(Oc1ccc(Cl)cc1)C(=O)NCc1ccncc1 | -0.4 | -3.7 | -6.4 | 20771* | -1.2
O=C(Nc1cccc(Cl)c1)Nc1nccs1 | ? | -24.4 | 9.4 | 16192* | 11.8
O=C(Nc1cc(S(=O)(=O)N2CCOCC2)ccc1N1CCCCC1)c1ccccc1Br | 6.0 | 8.3 | . | 3594 | 3.8
Cc1ccc(S(=O)(=O)NCCC(=O)NCc2cccnc2)cc1 | 0.7 | -9.9 | 9.6 | 5368 | -1.9
CCNC(=O)C1(C)CCCN(Cc2cccc(Oc3ccccc3)c2)C1 (configuration not stated) | -1.6 | -0.1 | . | 5914 | 5.2
Cc1ccc2c(C(=O)CCl)c(C)[nH]c2c1 | 0.8 | -6.0 | 6.0 | 5770 | -15.7
COc1ccc(C(C)(NC(C)=O)c2nc(-c3cccc4cccnc34)cs2)cc1 (configuration not stated) | 0.1 | 4.3 | . | 3826 | -7.2
COc1ccccc1-c1ccc(SCc2cccc(F)c2)nn1 | 0.2 | -8.7 | -4.9 | 4559 | -4.1
COc1ccccc1-c1csc(C(O)c2cccc(Cl)c2)n1 (configuration not stated) | -0.2 | -0.2 | . | 3710 | -3.1
CN1CCN(C2CCCCCC2)CC1 | -0.9 | 0.5 | -0.1 | 23426* | 0.0
SMILES | BoNT A protease | Anthrax LF inh2 | BJeLR lethal | Bead autofluor | BoNT F protease
CCc1nnc(NC(=O)CN2CCN(Cc3ccc(F)cc3)CC2)s1 | -5.1 | -10.0 | 1.8 | 3696 | -5.7
CC1CCCC(C)N1C(=O)COC(=O)C1CCN(S(=O)(=O)c2ccc3c(c2)OCCO3)CC1 (configuration not stated) | . | . | -2.5 | . | .
COc1ccc(CNc2ccc(C)c(C)c2)cc1 | -0.1 | -3.0 | 0.2 | 3949 | 4.3
COC(=O)c1ccccc1NC(=O)C1CCCCC1C(=O)O (configuration not stated) | ? | -3.4 | 3.1 | 23211* | -2.4
CCCCn1c(SCC(=O)Nc2cc(C)on2)nc2c1c(=O)n(C)c(=O)n2C | 0.2 | -0.6 | -1.5 | 9657 | -2.9
Cc1c(Br)c([N+](=O)[O-])nn1C(C)C(=O)NCc1ccco1 (configuration not stated) | -0.5 | -4.1 | 2.8 | 2516 | -14.4
CCC1Oc2ccc(C)cc2N(CC(=O)NCCCN2CCOCC2)C1=O (configuration not stated) | 1.4 | 2.0 | 4.8 | 4883 | 8.9
CCOC(=O)Cc1csc(NC(=O)CSc2nnc3ccccn23)n1 | -0.7 | -1.7 | 0.9 | 2527 | -8.5
COc1ccccc1-c1nnc(SCC(=O)Nc2ccc(S(N)(=O)=O)cc2)n1C | -3.0 | -3.7 | -0.9 | 21773* | -5.8
CCCCCCCCN1C(=O)[C@H](CC(=O)NCc2cccc(C(F)(F)F)c2)C[C@@]2(C(=O)OCC)CCCC=C12 | -0.5 | -3.1 | . | 5755 | 2.1
COc1ccc(NC(=O)C(C)NS(=O)(=O)c2ccc(NC(C)=O)cc2)cc1Cl (configuration not stated) | -0.4 | -2.8 | -4.6 | 23479* | -4.5
Cc1ccc2sc(NC(=O)CSc3nc(C)cc(C)c3C#N)nc2c1 | ? | -1.2 | 14.6 | 22663* | 2.8
Cn1nc(C(C)(C)C)cc1C(=O)N1CCCC(c2cc(C(=O)NCc3ccccc3)no2)C1 (configuration not stated) | -0.1 | -5.1 | . | 3938 | -2.5
CCc1ccc(C=NC23CN4CN(CN(C4)C2)C3)s1 | ? | -1.1 | -0.2 | 16887* | -6.6
CCOC(=O)C1CCCCC12C(C#N)=C(N)Oc1n[nH]c(C)c12 (configuration not stated) | -0.6 | -2.3 | 3.4 | 4542 | -5.8
Cc1cnc(C(=O)NNC(=O)c2ccc(Br)cc2)cn1 | -2.0 | -0.8 | -19.5 | 6313 | -6.6
COCCN1C(=O)CCC1(C)C(=O)Nc1ccc2c(c1)OCCO2 (configuration not stated) | -0.5 | -6.6 | . | 4233 | 2.6
O=C(Nc1ccccc1N1CCCCC1)c1ccccc1F | -1.1 | -2.4 | 1.8 | 23407* | -5.1
CCOC(=O)c1[nH]c(C)c(C(=O)N2CCN(c3ccccc3)CC2)c1C | -0.5 | -1.3 | -4.1 | 8318 | 0.7
COc1cccc(Nc2nnc(SCc3cc([N+](=O)[O-])cc4c3OCOC4)s2)c1 | 0.4 | -1.1 | 0.4 | 2093 | 7.4
COc1ccc(-c2cn[nH]c2N)c(OC)c1 | 7.1 | -16.7 | 3.8 | 17696* | 3.8
COc1ccc(CN2CN=C(Nc3nc4ccccc4s3)NC2)cc1 | -3.6 | -2.3 | . | 23311* | -4.6
COc1cc2c(C(=O)N3CCN(c4cccc(Cl)c4)CC3)cn(CC(C)C)c(=O)c2cc1OC | 3.0 | 7.3 | 2.1 | 4262 | 38.0*
O=c1c2c([nH]n1-c1ccccc1)C[C@@H](C1CCCCC1)O[C@H]2c1ccc(F)cc1 | 0.2 | -0.6 | . | 6010 | -10.7
CCS(=O)(=O)N1CCN(c2ccccn2)CC1 | -5.8 | -0.6 | -1.5 | 26268* | -11.5
O=C(Oc1ccc(-c2ccccc2)cc1)N1CCOCC1 | ? | 0.3 | 1.6 | 21166* | -1.7
O=C(NCc1ccc(F)cc1)c1cccc2c1C(=O)c1ccc(N3CCC(N4CCCCC4)CC3)cc1S2(=O)=O | 4.3 | 13.9 | . | 5563 | -2.2
COc1ccc(NC(=O)C2CC(c3ccccc3Cl)=NO2)cc1 (configuration not stated) | 2.2 | 3.7 | -5.1 | 3718 | 7.5
